# TROY NFkB inh – inhibitors of TROY-dependent NF-kB signaling; inhibition, % at 10 µM; Q293 LMP1-TROYcd NF-kB luciferase reporter, 4 h; 360,000 tested, 0.98% active;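 active = compounds whose plate-normalised and pattern-corrected inhibition of the luciferase reporter signal at the single screening dose is 50% or more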
# HIF-2a inh – inhibitors of HIF-2a. AID 624352. 360,000 tested, 0.72% active. 786-0 RCC cells HIF-2a reporter, luciferase luminescence, overnight. inhibition, % at 18.8 µM;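 active = inhibition of the luminescence signal of 40% or more relative to plate controls, in a single-dose primary screen at 18.75 µM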
# Shn3 inh set2 – inhibitors of Schnurri-3 3'UTR reporter in osteoblasts | Clone20 osteoblast Shn3 3'UTR firefly luciferase, 24 h | inhibition, % at 12.5 µM | 360,000 tested, 0.52% active;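 active = mean inhibition of at least 75% with every replicate also reaching 75%; inconclusive = mean inhibition at least 75% but some replicate below; inactive = mean inhibition below 75%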
# MITF TRPM1 inh – inhibitors of MITF-driven TRPM1 promoter in melanoma cells. inhibition, % at 12.5 µM. 330,000 tested, 0.83% active. AID 488899. SK-MEL-5 TRPM1 promoter luciferase, 24 h;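 active = mean inhibition across replicates of 60% or more, whatever share of single replicates reaches that level; inconclusive = some that reach 60%, reason not given; inactive = mean inhibition across replicates below 60%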
# LMP1 NFkB inh – reduces LMP1-driven NF-kappaB luciferase signal | LMP1-induced NF-kappaB luciferase reporter cells, luminescence | inhibition, % at 12.5 µM | 350,000 tested, 0.69% active | AID 504558; in the data active = inhibition above about 41%; inconclusive = no clear call, values can overlap the other calls
# TWEAK Fn14 block – blocks TWEAK-Fn14 interaction in a reporter cell assay. 360,000 tested, 2% active. inhibition, % at 10 µM. AID 1159606. TWEAK-stimulated Fn14 reporter cells, luciferase luminescence, 8 h; in the data active = inhibition above about 50%
# Numbers stand for hits; 0 = inactive; ? = inconclusive; - = not tested or not shown. In the library only some 3.4% were active in any assay of this set; here they are far more common.
SMILES,TROY NFkB inh,HIF-2a inh,Shn3 inh set2,MITF TRPM1 inh,LMP1 NFkB inh,TWEAK Fn14 block
Cc1cc(/C=N/NC(=O)c2cccc([N+](=O)[O-])c2)c(C)n1-c1ccc(Cl)cc1Cl,-,0,0,0,0,95
COc1cc(C(=O)OCC(=O)c2ccccc2)cc2c1OCCO2,0,0,0,0,0,0
O=C(COc1ccccc1)Nc1nccs1,0,0,0,0,0,0
COC(=O)c1ccc(N2C(=O)C3CC(C)=C(C)CC3C2=O)cc1 (centres undefined),0,0,0,0,0,0
O=C1CN(C(=O)COc2ccc(Cl)c(Cl)c2)c2ccccc2N1,0,0,0,0,0,0
CCn1cc(CN(C)S(=O)(=O)c2ccc3ccccc3c2)c(C)n1,0,0,90,0,0,0
CN(CC(=O)NCc1ccc2c(c1)OCO2)S(=O)(=O)c1ccc(Br)s1,0,0,93.7,0,0,0
Cc1cc(C)[n+]2[nH]c(N)c(N=Nc3ccccc3)c2n1,0,0,0,0,0,0
C[C@H](NC(=O)c1[nH]cnc1C(=O)Nc1ccc(CNC(=O)OC(C)(C)C)cc1)C(=O)OCc1ccccc1,74.5,0,0,0,0,51.9
COc1ccc2nc(NNC(=O)COc3ccccc3)sc2c1,0,0,0,0,0,0
Cc1cc(C(=O)COC(=O)C23CC4CC(CC(O)(C4)C2)C3)c(C)n1-c1c(C)n(C)n(-c2ccccc2)c1=O,0,0,0,0,0,0
O=C1/C(=N\S(=O)(=O)c2cccs2)C([n+]2ccccc2)=C([O-])c2ccccc21,83.3,43.8,0,104.2,0,0
COc1ccccc1Cc1c(C2CCCCC2)nc2ccc(Cl)cn12,0,0,0,-,-,0
O=C(Nc1nc(-c2ccccn2)cs1)c1cc(Cl)ccc1[N+](=O)[O-],0,0,97,79,?,0
COc1ccc(OC)c(S(=O)(=O)NC(=O)C2(C)CCN2C(=O)C2(c3ccc(Cl)cc3)CC2)c1 (centres undefined),0,0,0,-,-,0
Cc1cc(C(=O)Nc2nc(-c3ccccn3)cs2)ccc1[N+](=O)[O-],0,0,0,0,0,0
O=C(NC12CC3CC(CC(C3)C1)C2)N1CCN(c2nc(-c3ccccc3)cs2)CC1,-,0,0,0,0,71.3
Cn1cc(C(=O)c2ccc(Cl)cc2Cl)cc1C(=O)N/N=C(\N)COc1ccc(Cl)cc1Cl,0,0,0,0,0,57.4
O=C(O)c1ccc(N/N=C/c2cccc(F)c2)cc1,0,0,0,0,0,59
Cc1noc(C)c1COC(=O)c1cccc(S(=O)(=O)N2c3ccccc3CC2C)c1 (centres undefined),0,0,0,0,0,52.8
C[C@@H]1CN([C@@H](C)CO)C(=O)c2cc(NC(=O)C3CCCCC3)ccc2O[C@@H](C)CCCCO[C@@H]1CN(C)C(=O)CCCN(C)C,0,0,0,-,0,0
CCc1nc2c(OCC(=O)C(C)(C)C)cccn2c1N(C=O)CC(=O)N(C)C,0,0,0,-,-,0
Cn1cccc1C(=O)OCC(=O)Nc1ccc2c(c1)OCO2,0,0,0,0,44,0
Cc1ccccc1NC(=O)c1cccc2nc3ccccc3nc12,0,0,0,65.7,0,0
Cc1noc(/C=C/Nc2ccc(F)cc2F)c1[N+](=O)[O-],0,0,0,0,0,0
SMILES,TROY NFkB inh,HIF-2a inh,Shn3 inh set2,MITF TRPM1 inh,LMP1 NFkB inh,TWEAK Fn14 block
CN(C)C(CNC(=O)CSc1nnc(-c2ccco2)o1)c1ccccc1 (centres undefined),0,0,0,0,0,98
Cc1ccc(C(C)(C)C)cc1S(=O)(=O)N1CCC(C(=O)N2CCN(c3ccc(O)cc3)CC2)CC1,0,0,0,0,0,0
COc1cc(-c2noc(C)c2/C=C/c2ccc(OC(C)=O)cc2)cc(OC)c1OC,0,0,0,0,0,52
CN(C)c1cnn(-c2ccccc2)c(=O)c1Cl,0,0,0,0,0,0
O=C(O)C1=CC[C@@H](c2ccc(Cl)cc2)N(S(=O)(=O)c2ccc(Cl)cc2)[C@H]1c1cccc(Cl)c1,0,0,0,0,0,0
COc1ccc(-c2sc3cc(OC)c(OC)cc3c2C#CC2(O)CCCCC2)cc1,0,0,0,0,0,0
O=c1[nH]cnc2c1ncn2C1OC(CO)C(O)C1O (centres undefined),0,0,0,0,0,0
O=C(CCCn1c(=S)[nH]c2ccccc2c1=O)N1CCN(c2cccc(Cl)c2)CC1,52,0,0,0,0,51
Cc1cc(NC(=O)c2cncc(Br)c2)ccc1NC(=O)c1cc2ccccc2o1,0,0,0,65,0,0
C(=N\Nc1nc2ccccc2[nH]1)/c1cccc2nccnc12,0,0,0,0,47,0
O=C(C1COc2ccccc2O1)N1CCN(c2nc3c(F)cc(F)cc3s2)CC1 (centres undefined),0,0,0,0,0,0
O=C1c2cc(F)ccc2-n2c1nc1ccccc1c2=O,0,0,0,98,0,0
COc1cc(/C=C2/SC(=S)N(Cc3ccccc3)C2=O)cc(Cl)c1O,50.6,0,0,0,0,65.4
O=C(Nc1nc(-c2cccc3ccccc23)cs1)c1ccc2c(c1)S(=O)(=O)c1ccccc1C2=O,0,0,0,63,0,0
COc1cc(Cn2c3ccc(NC(=S)NCc4ccc(C)cc4)cc3c(=O)n2C)ccc1F,58,0,0,-,-,73
O=c1c2cc3c(cc2[nH]c(=S)n1CCN1CCOCC1)OCO3,78,0,0,0,0,0
CN1C(=O)/C(=C/c2cc(N=Nc3ccccc3)ccc2O)SC1=S,54,0,0,0,0,65
CCOC(=O)c1c(C)[nH]c(C(=O)N/N=C/c2ccc(Br)cc2)c1C,0,0,0,0,0,54.9
COc1ccc(N(CC(=O)N/N=C(\C)c2ccccc2)S(=O)(=O)c2ccccc2)cc1,0,0,0,0,0,0
CC(Sc1nnnn1-c1ccc(O)cc1)C(=O)NNC(=O)c1ccc(F)cc1 (centres undefined),0,0,0,0,0,0
Cc1ccc(C2=NN(C(=S)Nc3ccccc3)C(c3ccco3)C2)cc1 (centres undefined),57,0,0,0,0,0
CCn1c2c(c(=N)c3c1CCC3)CCCC2,0,0,0,-,-,0
CCC(C)C(CO)NCCCn1cnc2c(SC)ncnc21 (centres undefined),0,0,0,-,0,0
O=C(NCCCn1ccnc1)C1CCN(S(=O)(=O)c2ccc(F)cc2)CC1,0,0,0,0,0,86
O=C1c2ccccc2CN1CCNC(=S)NC1CCCCC1,0,0,0,0,49.4,0
Cc1csc2ncnc(N3CCN(C(=O)Nc4ccc(OC(F)(F)F)cc4)CC3)c12,0,0,0,0,0,62.6
CCc1nnc(NC(=O)c2cccc(C(=O)Nc3nnc(CC)s3)n2)s1,0,0,88,0,0,0
Fc1ccc(N/N=C/c2ccc(N3CCOCC3)cc2)c(F)c1,69.7,0,0,0,0,0
Cc1ccc(C(=O)Nc2cccc(C(=O)O)c2)cc1S(=O)(=O)N1CCOCC1,0,0,0,0,0,0
CCCc1nnc(NC(=O)c2nc(S(=O)(=O)Cc3ccc(C)cc3)ncc2Cl)s1,62,0,91,69,0,95

# High-throughput results deposited in PubChem by several laboratories.
